Screening results: PubChem BioAssay, National Center for Advancing Translational Sciences (NCATS)
Tau fluor counter – Counterscreen qHTS for Inhibitors of Tau Fibril Formation, Fluorescence Polarization | tau K18 P301L Alexa594 fluorescence, heparin fibrillization | Potency, µM (titrated, usually from 57.7 µM), for inactives: at the top dose activity change, negative = decrease | hit rate 0.93% among 280,000; also: nearly all actives have a fitted effect of over 55% in size
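Human tau K18 P301L (15 uM unlabeled, 0.24 uM Alexa 594-labeled) in 100 mM sodium acetate pH 7 with 20 uM heparin, 6 hr at 37 C. ThT 30 uM added, 1 hr ambient; Alexa 594 FP and total fluorescence read at 555/632 nm.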
HPGD inh – qHTS Assay for Inhibitors of HPGD (15-Hydroxyprostaglandin Dehydrogenase) | 15-hydroxyprostaglandin dehydrogenase [NAD(+)] (Homo sapiens), P15428 | purified HPGD, NADH fluorescence kinetic, PGE2 substrate | Potency, µM, for inactives: top-dose activity change, negative = inhibition, usual class: inhibitors | hit rate 4.3% among 150,000; active = well fitted inhibition curve with a large enough effect, not every such curve was filed as active; inconclusive = small, poorly fitted or top-dose-only effect, or another doubt; inactive = no such curve, though single readings can be large or run the other way
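20 nM HPGD preincubated 15 min at room temperature with compound in 50 mM Tris-HCl pH 8, 0.01% Tween 20. Started with 1 mM NAD+ and 30 uM prostaglandin E2; NADH fluorescence (360/450 nm) read 5 times over 30-s intervals, last minus first.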
Tau ThT inhib – qHTS for Inhibitors of Tau Fibril Formation, Thioflavin T Binding | hit rate 2.1% among 270,000 | Microtubule-associated protein tau (Homo sapiens), P10636 | Potency, µM (doses to about 57.4 µM), for inactives: top-dose activity, negative = inhibition, actives largely listed as inhibitors | recombinant tau K18 P301L (four-repeat tau fragment), heparin-induced fibrillization, ThT fluorescence | AID 1460, 2008; also: nearly all actives have a fitted effect of over 55% in size
Target sequence (P10636 561-689 P618L limits assumed): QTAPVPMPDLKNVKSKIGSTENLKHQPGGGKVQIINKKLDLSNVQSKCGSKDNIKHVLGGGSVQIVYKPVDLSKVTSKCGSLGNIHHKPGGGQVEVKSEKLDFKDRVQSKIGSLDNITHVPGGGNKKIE
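K18 P301L tau (15 uM + 0.24 uM Alexa 594-tagged), heparin 20 uM, NaOAc pH 7, 6 h 37 C; ThT 30 uM, 1 h RT, ex 450/em 510 nm.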
ALDH1A1 block – qHTS Assay for Inhibitors of Aldehyde Dehydrogenase 1 (ALDH1A1) | Aldehyde dehydrogenase 1A1 (Homo sapiens), P00352 | Purified ALDH1A1, NADH fluorescence, propionaldehyde substrate | Potency, µM (top dose mostly 75.3 µM), for inactives: at the highest dose activity, negative = inhibition, usual class: inhibitors | hit rate 7.3% among 220,000; active = well fitted inhibition curve with a large enough effect, not every such curve was filed as active; inconclusive = small, poorly fitted or top-dose-only effect, or another doubt; inactive = no such curve, though single readings can be large or run the other way;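 also: plate controls were no enzyme wells and a reference inhibitor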
Tau fibril FP – qHTS for Inhibitors of Tau Fibril Formation, Fluorescence Polarization; Potency, µM (titrated, usually from 57.7 µM), for inactives: top-dose activity, negative = inhibition, most hits filed as inhibitors; K18 P301L tau heparin fibrillization, Alexa594 FP, 6 h; hit rate 0.39% among 280,000; also: nearly all actives have a fitted effect of over 55% in size
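Human K18 P301L fragment (15 uM unlabeled plus 0.24 uM Alexa 594-labeled) in 100 mM sodium acetate pH 7 with compound, aggregation induced by 20 uM heparin for 6 hr at 37 C. ThT (30 uM) added for 1 hr, then Alexa 594 FP read.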
NPSR antagonist – qHTS Assay for Antagonists of the Neuropeptide S Receptor: cAMP Signal Transduction. AID 1461, 2008. hit rate 1% among 220,000. Q6W5P4. CHO-NPSR cells, cAMP TR-FRET, antagonist mode. Potency, µM (doses to about 38.3 µM), without a hit: at the top dose activity change, negative = inhibition, most hits filed as inhibitors; also: nearly all actives have a fitted effect of over 50% in size
Target sequence (Q6W5P4 whole entry, looked up): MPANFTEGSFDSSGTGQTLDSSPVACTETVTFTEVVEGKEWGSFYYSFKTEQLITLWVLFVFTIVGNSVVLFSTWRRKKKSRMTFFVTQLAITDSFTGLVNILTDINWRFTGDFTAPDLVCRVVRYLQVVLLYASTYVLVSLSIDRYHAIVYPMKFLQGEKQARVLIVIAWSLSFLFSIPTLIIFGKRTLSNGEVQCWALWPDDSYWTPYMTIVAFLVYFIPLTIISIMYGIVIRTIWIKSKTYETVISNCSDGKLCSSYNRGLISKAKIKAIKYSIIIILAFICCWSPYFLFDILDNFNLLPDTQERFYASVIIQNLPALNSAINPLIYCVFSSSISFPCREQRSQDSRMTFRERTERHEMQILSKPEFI
* marks the source's active call; other numbers are inactive results; ? = inconclusive; . = not tested or not shown; [ ] = remark or other dose. Rows were chosen to be rich in hits. Some 9.5% of all compounds tested hit in one or more screens of this group. Unless noted, calls follow the shape of the dose curve; as a rule, active = well fitted curve in the direction sought with a large enough effect; inconclusive = small, poorly fitted or top-dose-only effect, or another doubt; inactive = no such curve, though single readings can be large; an effect the other way counts as inactive or inconclusive. Unless noted, % is scaled to controls: 0 for no effect and ±100 for the full control effect; potency is read from the fitted curve at half-maximal effect.

SMILES	Tau fluor counter	HPGD inh	Tau ThT inhib	ALDH1A1 block	Tau fibril FP	NPSR antagonist
CC1OC(OCC2OC(Oc3c(-c4ccc(O)c(O)c4)oc4cc(O)cc(O)c4c3=O)C(O)C(O)C2O)C(O)C(O)C1O (centres undefined)	-17%	-6%	?	-6%	-14%	.
O=C(Nn1c(C2CCCCC2)nc2ccccc2c1=O)c1ccc(Cl)c([N+](=O)[O-])c1	?	-14%	?	-4%	-7%	-39%
COc1ccc(C(=O)Nc2nc3c(s2)Cc2cc(OC)ccc2-3)cc1	4µM*[quencher]	-13%	2µM*	22µM*	-7%	-13%[46.1 µM]
N#CC1=C(N)NC(SCC(=O)c2ccc(Cl)cc2)=C(C#N)C12CCCC2	16µM*[quencher]	?	?	28µM*	14%	-25%[46.1 µM]
CCOC(=O)c1c(C)n(-c2ccccc2)c2ccc(OC(=O)c3ccccc3)cc12	-14%	.	-14%	.	-8%	.
Cc1ccc(/C=C/C(=O)c2ccc(N3CCOCC3)cc2)s1	?	.	7.1µM*	?	-1%	0%
O=C(CNC(=O)c1ccccc1Cl)OC1CCOC1=O (centres undefined)	-3%	.	-3%	?	-3%	5%
CC/C=C\C[C@H]1C(=O)CC[C@@H]1CC(=O)O	-3%	2%	-5%	-4%	-10%	.
CC(=O)N1CCc2cc(S(=O)(=O)CCC(=O)N3CCN(C(=O)c4ccco4)CC3)ccc21	6%	-10%	-3%	32µM*	10%	-17%[46.1 µM]
COc1cccc(OC)c1C(=O)N1CCN(Cc2ccncc2)CC1	-6%	-3%	-9%	14µM*	-1%	-5%[46.1 µM]
Nc1nnc(N2CCCCC2)s1	-14%	-1%	-10%	25µM*	-13%	-5%[46.1 µM]
N#C/C(C(=O)N1CCCCC1)=C1/N=C(N)c2ccccc21	8%	14µM*	7%	?	1%	-1%
CC(=O)c1cccc(CN2CCN(Cc3ccc(C)cc3)C(CCO)C2)c1 (centres undefined)	-4%	.	-5%	9%	-9%	-10%
CCOC(=O)C1=C(C)N(c2ccccc2)C(=O)/C1=C\c1cccs1	-20%	-2%	?	-9%	-11%	-15%
CCOC(=O)c1c(N)sc(C(N)=O)c1C	1%	?	-8%	25µM*	-3%	21%[46.1 µM]
C/C=C/C1Oc2ccc(OC)cc2N2C(=O)C(C)C(OCOC)C12 (centres undefined)	-3%[11.6 µM]	.	0%[11.5 µM]	10%[13.5 µM]	1%[11.6 µM]	.
CC12C=C(/C=C/c3ccccc3)C(C)(C1)C(c1ccccc1)CC2=O (centres undefined)	-4%[11.6 µM]	.	-6%[11.5 µM]	-8%[13.5 µM]	0%[11.6 µM]	.
O=C1c2ccc(O)c(O)c2C(=O)c2c(O)ccc(O)c21	2.5µM*[quencher]	11µM*	1.4µM*	?	13µM*	.
Cc1[nH]nc(Nc2ccc(Br)cc2)c1[N+](=O)[O-]	-28%	.	6.3µM*	.	-2%	-9%
O=C(O)CN1C(=O)S/C(=C\c2cccnc2)C1=O	-11%	.	.	.	?	5%
O=C(NC1CCCC1)C(c1ccncc1)N(Cc1ccccc1)C(=O)c1ccc(-c2ccccc2)[nH]1 (centres undefined)	-8%	-20%	-14%	22µM*	4%	-38%
C/C(Cn1nnc([N+](=O)[O-])n1)=N\NC(=O)c1cccc(Cl)c1	-7%	-1%	-16%	?	2%	24%[46.1 µM]
COc1ccc(NC(=O)C2CC2)cc1-n1cnnn1	3%	14µM*	0%	-6%	-5%	-1%[46.1 µM]
CCc1cc2c(cc3c(=O)n(CC(=O)NC4CCC(C)CC4)ncn32)s1 (centres undefined)	3%	.	6%	.	-8%	.
Cc1ccc(S(=O)(=O)NC(=O)Nc2ncn[nH]2)cc1	.	-9%	.	13%[13.5 µM]	.	.
SMILES	Tau fluor counter	HPGD inh	Tau ThT inhib	ALDH1A1 block	Tau fibril FP	NPSR antagonist
CN(C(=O)COc1ccc(S(=O)(=O)N2CCOCC2)cc1[N+](=O)[O-])C1CCS(=O)(=O)C1 (centres undefined)	-5%	.	-5%	13µM*	8%	-16%
COC(=O)c1ccccc1NC(=S)NC(=O)c1ccccc1	-20%	?	?	?	3%	4%[46.1 µM]
CC(C)c1nc(SCC(=O)N2CCCC2)c2ccccc2n1	-4%	-13%	-19%	3.2µM*	-4%	?
CC(=O)C1C(=O)CC(C)(O)C(C(C)=O)C1c1ccc(N(C)C)cc1 (centres undefined)	2%	0%	-4%	3.2µM*	-4%	-8%[46.1 µM]
CN1CCN(C(=O)C2CCC(CNS(=O)(=O)c3cccc4cccnc34)CC2)CC1 (centres undefined)	-9%	16µM*	-3%	0%	-4%	-10%[46.1 µM]
CCOC(=O)C1(Cc2cccc(Cl)c2)CCCN(C(=O)C2CC2)C1 (centres undefined)	-3%	.	-7%	1%	0%	8%
O=C(NNC(=O)c1ccccc1-n1cccc1)c1ccc(Cl)cc1Cl	4%	-8%	7%	3%	-1%	6%[46.1 µM]
Cc1ccc(S(=O)(=O)N/N=C/c2ccc(OCC(=O)Nc3ccccc3Cl)cc2)cc1	?	14µM*	-2%	-14%	?	-28%[46.1 µM]
CCCn1c(O)c(N=Nc2ccc3ccccc3n2)c2ccccc21	-6%	-6%	13µM*	-13%	0%	-11%
C/C(N)=C(/C#N)C(=O)CSc1nc2cc(Cl)ccc2s1	?	-15%	?	-1%	?	-18%[46.1 µM]
CNC(=O)c1nn(-c2ccc(Cl)cc2)ccc1=O	-9%	-23%	-8%	-8%	-5%	-3%[46.1 µM]
CC(=O)O[C@H](C(=O)O[C@@H]1C[C@@H](CCC[C@H]2O[C@H](C(=O)OC(C)C)CC[C@@H]2C)O[C@@H](CC#N)C1)c1ccccc1	-4%	-10%	-4%	-5%	9%	.
O=C(/C=C/c1ccccc1Cl)NC(=S)Nc1ccccc1C(=O)NC1CCCCC1	-3%	28µM*	-9%	22µM*	-4%	-2%[46.1 µM]
CCN(CC)c1ccc(C2NCC(c3ccc([N+](=O)[O-])cc3)O2)cc1 (centres undefined)	2%	-11%	-1%	0.28µM*	3%	-11%[46.1 µM]
Cc1c(Cl)cccc1NC(=S)Nn1cnnc1	-1%	.	-15%	13µM*	-8%	4%
